# Test results reported in PubChem BioAssay AID602358 (National Center for Advancing Translational Sciences (NCATS), 2012).
# Results filed as inconclusive are left out. A number with no mark means an inactive call. Calls of active or inactive are those of the source. The call rests on the fitted dose curve; in most records, active means well fitted inhibition curve with a large enough effect; inconclusive means small, poorly fitted or top-dose-only effect; inactive means flat fitted curve, though single readings scatter.
# Molecular target: Luciferin 4-monooxygenase (Photinus pyralis) (UniProt P08659)
# Test: FLuc inhibitory activity for the follow-up compounds in a biochemical assay with Km concentrations of substrate and 500microM CoASH
# Conditions: purified FLuc, Km substrates + 500 uM CoASH, luminescence; series mostly up to 57.5 µM; activity change, negative = inhibition: at the top concentration
# From the text: NCGC Assay Overview: Firefly (Photinus pyralis) luciferase is one of the most commonly used transcriptional reporters. It is considered one of the more dynamically responsive reporters - that is, responsive to changes in reporter transcription - as it requires no post-translational modifications and is enzymatically active directly after protein synthesis (Wood, 1998). With no endogenous expression in mammalian cells and without the requirement of external excitation, it offers very little background signal, thus generally providing excellent signal to background for most assays. Previous profiling work to determine the prevalence of compounds that affect FLuc enzymatic activity (PubChem AID 411) identified that ~3% of the MLSMR library (then at ~72K) inhibited FLuc. […] Of the compounds identified in this profile that inhibited FLuc, 151 compounds were selected for further analysis, in an effort to better understand their mode of inhibiting FLuc. The assay described here was to determine the activity of the compounds in an FLuc assay that contained KM concentrations of substrates and 500uM CoASH.
# NCGC Assay Protocol Summary: Reagents: 50mM Tris acetate, pH 7.5; 10mM Mg acetate; 10uM D-luciferin (Sigma #L9504); 10uM ATP; 0.01% Tween-20; 0.05% BSA; 10nM P. pyralis luciferase (Sigma #L9506); 500 uM CoASH Control compounds used were two known firefly luciferase inhibitors (3-(5-(3-chlorophenyl)-1,2,4-oxadiazol-3-yl)benzoic acid and 5-(2-fluorophenyl)-3-phenyl-1,2,4-oxadiazole), and DMSO. Three microliters containing firefly luciferase substrates in buffer (final concentrations: 50mM Tris acetate, pH 7.5, 10mM Mg acetate, 0.01% Tween-20, 0.05% BSA, 10uM D-luciferin, 10uM ATP, and 500 uM CoASH) are dispensed into each well of a Greiner white, solid-bottom 1536-well format plate using a flying reagent dispenser (FRD). These assay plates were then treated with 23nL of compound or DMSO using a Kalypsys pin tool, which allows for delivery of a 12-point intraplate titration of each compound to the assay plate (quantitative HTS), with a final compound concentrations ranging from approximately ~60uM to 0.3nM. One microliter of firefly luciferase in 500mM Tris-acetate buffer was then delivered by FRD to each well for a final enzyme concentration of 10nM. Luciferase activity was then measured using a ViewLux CCD imager (PerkinElmer), with an average exposure time of 2-30 seconds (2X binning, medium/high gain).
# Chain of Luciferin 4-monooxygenase (Photinus pyralis) (P08659 whole entry, looked up): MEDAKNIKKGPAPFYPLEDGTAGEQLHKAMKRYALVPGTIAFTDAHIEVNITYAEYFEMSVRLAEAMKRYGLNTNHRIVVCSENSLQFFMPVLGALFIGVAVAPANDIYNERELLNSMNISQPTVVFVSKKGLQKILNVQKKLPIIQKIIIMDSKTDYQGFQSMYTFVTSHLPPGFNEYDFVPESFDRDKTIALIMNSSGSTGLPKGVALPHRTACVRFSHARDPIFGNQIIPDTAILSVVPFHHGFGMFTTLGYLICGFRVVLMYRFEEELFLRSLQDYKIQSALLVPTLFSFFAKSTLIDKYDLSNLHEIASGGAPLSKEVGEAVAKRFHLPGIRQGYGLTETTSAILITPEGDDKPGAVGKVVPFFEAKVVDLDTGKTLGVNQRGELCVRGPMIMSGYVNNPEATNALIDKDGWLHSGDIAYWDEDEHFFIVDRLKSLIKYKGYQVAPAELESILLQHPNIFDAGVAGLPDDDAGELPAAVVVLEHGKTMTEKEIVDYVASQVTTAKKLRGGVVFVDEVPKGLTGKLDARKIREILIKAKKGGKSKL
SMILES,Potency,"activity change, negative = inhibition"
Cc1c(C)c2ccc(OCC(=O)Nc3ccccn3)c(C)c2oc1=O,0.0041 µM (active),
O=C(O)c1cccc(NC(=O)c2cccc(NC(=O)C3CCCO3)c2)c1 (stereo not given),18.3 µM (active),
O=C(O)c1ccc(NC(=O)c2cc(S(=O)(=O)N3CCCCC3)c(Cl)cc2Cl)cc1,,-8.29%
O=C(Cc1ccccc1)Nc1ccc(C(=O)Nc2ccccc2C(=O)O)cc1,9.19 µM (active),
Cc1ccc(C(=O)Nc2cccc(C(=O)O)c2)cc1S(=O)(=O)N1CCCC1,5.17 µM (active),
COc1ccc2nc(NC(=O)c3cnccn3)sc2c1,0.919 µM (active),
Cc1ccc2sc(-c3ccc(N)cc3)nc2c1,0.0411 µM (active),
CC(C)Oc1ccc(C(=O)Nc2ccc(-c3nc4ccccc4s3)cc2)cc1,,-11.1%
O=C(Nc1ccccc1C(=O)O)c1ccc(NC(=O)C2CCCO2)cc1 (stereo not given),5.8 µM (active),
Cc1ccc(S(=O)(=O)N2CCN(C(=O)c3ccccc3-c3nc4ccccc4s3)CC2)c(C)c1,,-6.32%
COc1ccc(C(=O)Nc2ccccc2-c2nc3ccccc3s2)c(OC)c1,,-9.63%
COc1ccc(C(=O)Nc2ccccc2C(=O)N/N=C/c2ccc(O)c(OC)c2)cc1,0.0037 µM (active),
CCn1c(C)nc2cc(-c3nc4n(n3)Cc3ccccc3-4)ccc21,0.0146 µM (active),
O=C(Nc1ccccc1C(=O)O)c1cccc(NC(=O)c2ccccc2Cl)c1,14.6 µM (active),
O=C(O)c1cccc(NC(=O)c2ccccc2NC(=O)c2ccccc2F)c1,18.3 µM (active),
O=C(O)c1cccc(NC(=O)c2cccc(S(=O)(=O)Nc3cccc(F)c3)c2)c1,,-7.88%
Cc1ccc(S(=O)(=O)N2CCOCC2)cc1C(=O)Nc1ccccc1C(=O)O,,-24.6%
COc1cc(OC)cc(-c2nc3ccccc3s2)c1,3.66 µM (active),
Nc1ccc2nc(-c3ccc(O)cc3)sc2c1,0.146 µM (active),
CCOc1ccc(C(=O)Nc2ccccc2C(=O)O)cc1,0.41 µM (active),

SMILES,Potency,"activity change, negative = inhibition"
C/C(=N\NC(=O)c1ccccc1NC(=O)c1ccc(Cl)cc1)c1ccncc1,0.0046 µM (active),
Cc1ccc(C(=O)Nc2cccc(C(=O)O)c2)cc1S(=O)(=O)N1CCOCC1,20.6 µM (active),
COc1cccc(-c2nc3ccccc3s2)c1,0.517 µM (active),
CCOc1ccc2nc(NC(=O)c3ccccn3)sc2c1,0.163 µM (active),
O=C(Nc1ccccc1C(=O)O)c1ccc(Cl)c(S(=O)(=O)N2CCOCC2)c1,5.8 µM (active),
Cc1ccc(C(=O)Nc2ccc(C(=O)O)cc2)cc1S(=O)(=O)Nc1ccccc1,,-17.2%
O=C(Nc1ccccc1C(=O)Nc1ccccc1C(=O)O)c1ccccc1,10.3 µM (active),
COc1c(C)cccc1C(=O)Nc1ccc(-c2nc3ccccc3s2)c(Cl)c1,,-16.4%
O=C(O)c1ccc(NC(=O)c2ccccc2NC(=O)c2cccc(Br)c2)cc1,7.3 µM (active),
Cc1ccc2sc(-c3ccc(NC(=O)c4cc(-n5cnnc5)ccc4Cl)cc3)nc2c1,1.63 µM (active),
CCOc1ccc2nc(NC(=O)c3ccoc3C)sc2c1,0.183 µM (active),
COc1ccc2nc(NC(=O)c3ccccc3C(=O)O)sc2c1,6.51 µM (active),
COc1ccc2nc(NC(=O)c3ccc([N+](=O)[O-])o3)sc2c1,1.16 µM (active),
COc1ccc2nc(NC(=O)c3ccco3)sc2c1,0.291 µM (active),
Nc1ccc(C(=O)Nc2ccccc2C(=O)O)cc1,3.26 µM (active),
Cc1cccc(C(=O)Nc2ccc(-c3nc4ccccc4s3)cc2Cl)c1,18.3 µM (active),
CCOc1c(Cl)cc(C(=O)Nc2ccccc2C(=O)O)cc1Cl,11.6 µM (active),
O=C(Nc1cccc(-c2nc3ccccc3s2)c1)c1cc(-n2cnnc2)ccc1Cl,3.66 µM (active),
Cc1c(NC(=O)c2cccs2)cccc1-c1nc2ccccc2s1,3.26 µM (active),
Cc1ccc(C(=O)Nc2ccc(C(=O)O)cc2)cc1S(=O)(=O)NCc1ccccc1,,-14.4%
